Test [1] has as its target T1, GST-Nv-NF-kB (Ser allele) (Nematostella vectensis, UniProt A7UNT2 2-411).
T1 sequence: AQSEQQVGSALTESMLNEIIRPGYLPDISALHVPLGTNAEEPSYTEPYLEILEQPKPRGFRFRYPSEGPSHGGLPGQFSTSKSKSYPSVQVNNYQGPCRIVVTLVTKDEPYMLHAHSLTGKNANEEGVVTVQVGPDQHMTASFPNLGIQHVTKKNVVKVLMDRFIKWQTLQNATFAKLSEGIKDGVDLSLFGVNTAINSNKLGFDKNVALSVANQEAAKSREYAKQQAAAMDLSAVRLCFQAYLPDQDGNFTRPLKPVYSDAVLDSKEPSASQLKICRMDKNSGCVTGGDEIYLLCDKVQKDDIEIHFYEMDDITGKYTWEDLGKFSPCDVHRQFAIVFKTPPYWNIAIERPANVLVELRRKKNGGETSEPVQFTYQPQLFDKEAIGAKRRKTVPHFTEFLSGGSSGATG
The experiment in a line: protein-binding microarray (PBM); PBM: ~300 nM protein, 6 mM HEPES pH 7.8, 80 mM KCl, 0.5 mM EDTA, 0.5 mM EGTA, 6% glycerol, 35 ng/ul poly-dIdC, 1% milk, 1 h, room temperature; Ap Aiptasia and Nv Nematostella (sea anemones) / Co Capsaspora / Aq Amphimedon (sponge) / Dm Drosophila / Hu human; RHD is the Rel homology domain; high values mean tight binding. Conditions: dsDNA, one strand shown.

Another test deals with GST-Hu-p50 (Homo sapiens, UniProt P19838 7-356). The description is as above. Conditions: dsDNA, one strand shown.
Chain of GST-Hu-p50 (P19838 7-356): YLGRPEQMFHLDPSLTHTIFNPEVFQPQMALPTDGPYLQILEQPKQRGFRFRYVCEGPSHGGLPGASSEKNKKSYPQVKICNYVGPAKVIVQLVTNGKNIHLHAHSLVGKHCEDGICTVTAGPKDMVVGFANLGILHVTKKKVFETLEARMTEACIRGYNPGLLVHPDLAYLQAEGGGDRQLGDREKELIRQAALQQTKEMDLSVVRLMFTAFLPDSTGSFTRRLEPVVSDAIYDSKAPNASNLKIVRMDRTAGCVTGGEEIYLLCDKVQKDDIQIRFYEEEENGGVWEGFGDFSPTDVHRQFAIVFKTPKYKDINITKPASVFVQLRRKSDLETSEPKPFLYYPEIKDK

Take “CCGATTAACATCAGGGAAAGGTATGATGTTAATCGGGTCTTGATTCGCTTGACGCTGCTG”: the binding signal in test [1] stood at 3.34 z-score; in the test with GST-Hu-p50 it was 2.11 z-score.

Turning to “CCGATTAACATCAAGGAATTACCTGATGTTAATCGGGTCTTGATTCGCTTGACGCTGCTG”, the results for the binding signal (in test [1]; with GST-Hu-p50) were 4.05 z-score and 2.25 z-score, respectively.

As for “CCGATTAACATCAGATCTTCCCCTGATGTTAATCGGGTCTTGATTCGCTTGACGCTGCTG”, the binding signal worked out at 6.54 z-score in test [1] and 5.04 z-score in the test with GST-Hu-p50.

In the case of “CCGATTAACATCACGGACTTCCCTGATGTTAATCGGGTCTTGATTCGCTTGACGCTGCTG”, the binding signal was 2.24 z-score in test [1] and 1.25 z-score in the test with GST-Hu-p50.

As for “CCGATTAACATCAATTCCCAACATGATGTTAATCGGGTCTTGATTCGCTTGACGCTGCTG”, the figures for the binding signal (in test [1]; with GST-Hu-p50) were 1.63 z-score and 1.56 z-score, respectively.

For “CCGATTAACATCACGGAGTCCCCTGATGTTAATCGGGTCTTGATTCGCTTGACGCTGCTG”, the binding signal was 4.71 z-score in test [1] and 5.13 z-score in the test with GST-Hu-p50.

Turning to “CCGATTAACATCAAATACTTCCCTGATGTTAATCGGGTCTTGATTCGCTTGACGCTGCTG”, the binding signal is 3.4 z-score in test [1] and 1.98 z-score with GST-Hu-p50.

As for “CCGATTAACATCAGGAAAATACCTGATGTTAATCGGGTCTTGATTCGCTTGACGCTGCTG”, the values for the binding signal (in test [1]; with GST-Hu-p50) were 3.24 z-score and 3.12 z-score, respectively.

Take “CCGATTAACATCACCTTGGGAAATGATGTTAATCGGGTCTTGATTCGCTTGACGCTGCTG”: the binding signal (in test [1]; with GST-Hu-p50) was 2.17 z-score throughout.

As for “CCGATTAACATCAGGGGGCATTATGATGTTAATCGGGTCTTGATTCGCTTGACGCTGCTG”, the binding signal in test [1] stood at 3.29 z-score; with GST-Hu-p50, 4.09 z-score.

Regarding “CCGATTAACATCAGGAACGTCCCTGATGTTAATCGGGTCTTGATTCGCTTGACGCTGCTG”, the binding signal amounted to 2.75 z-score in test [1] and 2.12 z-score in the test with GST-Hu-p50.

With “CCGATTAACATCAGGGCCCCCCCTGATGTTAATCGGGTCTTGATTCGCTTGACGCTGCTG”, the binding signal in test [1] came out at 3.34 z-score; with GST-Hu-p50 it was 4.39 z-score.

With “CCGATTAACATCAAAGGAATCCCTGATGTTAATCGGGTCTTGATTCGCTTGACGCTGCTG”, the binding signal in test [1] stood at 1.78 z-score; with GST-Hu-p50, 1.2 z-score.

As for “CCGATTAACATCATAATTCCCAATGATGTTAATCGGGTCTTGATTCGCTTGACGCTGCTG”, the binding signal in test [1] came out at 3.07 z-score; in the test with GST-Hu-p50 it was 2.73 z-score.

As to “CCGATTAACATCAGGACTCTCCCTGATGTTAATCGGGTCTTGATTCGCTTGACGCTGCTG”, the values for the binding signal (in test [1]; with GST-Hu-p50) were 2.28 z-score and 3.64 z-score, respectively.

As to “CCGATTAACATCAAGGATTCCCGTGATGTTAATCGGGTCTTGATTCGCTTGACGCTGCTG”, the binding signal turned out to be 2.82 z-score in test [1] and 2.13 z-score with GST-Hu-p50.

Regarding “CCGATTAACATCACCGAATTTCCTGATGTTAATCGGGTCTTGATTCGCTTGACGCTGCTG”, the values for the binding signal (in test [1]; in the test with GST-Hu-p50) were 1.32 z-score and 2.56 z-score, respectively.

On to “CCGATTAACATCAGGAGTCTCCCTGATGTTAATCGGGTCTTGATTCGCTTGACGCTGCTG”, for which the binding signal (in test [1]; in the test with GST-Hu-p50) was 1.4 z-score each time.

As for “CCGATTAACATCAGGAATATACCTGATGTTAATCGGGTCTTGATTCGCTTGACGCTGCTG”, the results for the binding signal (in test [1]; in the test with GST-Hu-p50) were 1.48 z-score and 1.06 z-score, respectively.

On to “CCGATTAACATCAGGGGGGGTACTGATGTTAATCGGGTCTTGATTCGCTTGACGCTGCTG”, for which the values for the binding signal (in test [1]; with GST-Hu-p50) were 4.19 z-score and 3.91 z-score, respectively.

As to “CCGATTAACATCAGGCACCCCCCTGATGTTAATCGGGTCTTGATTCGCTTGACGCTGCTG”, the results for the binding signal (in test [1]; in the test with GST-Hu-p50) were 3.18 z-score and 4.38 z-score, respectively.

On to “CCGATTAACATCACCCCAGCCCCTGATGTTAATCGGGTCTTGATTCGCTTGACGCTGCTG”, for which the binding signal in test [1] is 1.91 z-score; with GST-Hu-p50 it was 2.68 z-score.

For the sequence “CCGATTAACATCAGCACCCCCCCTGATGTTAATCGGGTCTTGATTCGCTTGACGCTGCTG”, the binding signal worked out at 3.4 z-score in test [1] and 4.3 z-score with GST-Hu-p50.

Turning to “CCGATTAACATCAATTCCCATGATGATGTTAATCGGGTCTTGATTCGCTTGACGCTGCTG”, the binding signal was 1.33 z-score in test [1] and 1.61 z-score with GST-Hu-p50.

For the sequence “CCGATTAACATCAGAACTTTCCCTGATGTTAATCGGGTCTTGATTCGCTTGACGCTGCTG”, the binding signal in test [1] was found to be 5.58 z-score; with GST-Hu-p50, 4.94 z-score.

Regarding “CCGATTAACATCATGGTGGGAAATGATGTTAATCGGGTCTTGATTCGCTTGACGCTGCTG”, the binding signal in test [1] was determined as 2.25 z-score; in the test with GST-Hu-p50, 2.18 z-score.

Consider “CCGATTAACATCAAAATTTCACCTGATGTTAATCGGGTCTTGATTCGCTTGACGCTGCTG”, for which the binding signal in test [1] was determined as 3.88 z-score; in the test with GST-Hu-p50, 3.28 z-score.

Take “CCGATTAACATCACTGGGAATTCTGATGTTAATCGGGTCTTGATTCGCTTGACGCTGCTG”: the values for the binding signal (in test [1]; with GST-Hu-p50) were 3 z-score and 3.22 z-score, respectively.

For the sequence “CCGATTAACATCAAAAGAATCCCTGATGTTAATCGGGTCTTGATTCGCTTGACGCTGCTG”, the binding signal was 2.43 z-score in test [1] and 3.14 z-score with GST-Hu-p50.

As for “CCGATTAACATCAGGCAAATCCCTGATGTTAATCGGGTCTTGATTCGCTTGACGCTGCTG”, the figures for the binding signal (in test [1]; with GST-Hu-p50) were 1.09 z-score and 1.9 z-score, respectively.

Take “CCGATTAACATCAAGGGAGTACCTGATGTTAATCGGGTCTTGATTCGCTTGACGCTGCTG”: the binding signal is 4.41 z-score in test [1] and 2.56 z-score with GST-Hu-p50.

For “CCGATTAACATCAGGAGTCCCCATGATGTTAATCGGGTCTTGATTCGCTTGACGCTGCTG”, the binding signal in test [1] amounted to 4.11 z-score; with GST-Hu-p50, 4.86 z-score.

In the case of “CCGATTAACATCATGGAGGGAGGTGATGTTAATCGGGTCTTGATTCGCTTGACGCTGCTG”, the values for the binding signal (in test [1]; in the test with GST-Hu-p50) were 1.02 z-score and 1.63 z-score, respectively.

As to “CCGATTAACATCAGGGGTTTCACTGATGTTAATCGGGTCTTGATTCGCTTGACGCTGCTG”, the binding signal in test [1] came to 2.32 z-score; in the test with GST-Hu-p50, 4.22 z-score.

Turning to “CCGATTAACATCACAATACCCCCTGATGTTAATCGGGTCTTGATTCGCTTGACGCTGCTG”, the binding signal turned out to be 5.97 z-score in test [1] and 4.87 z-score in the test with GST-Hu-p50.

Take “CCGATTAACATCAAATTCCCACTTGATGTTAATCGGGTCTTGATTCGCTTGACGCTGCTG”: the binding signal in test [1] turned out to be 3.95 z-score; with GST-Hu-p50, 3.73 z-score.

With “CCGATTAACATCAATTTTTCCCATGATGTTAATCGGGTCTTGATTCGCTTGACGCTGCTG”, the binding signal in test [1] stood at 5.77 z-score; in the test with GST-Hu-p50, 3.53 z-score.

Values taken from paper PMC5700166.
